Most compounds without a hit are left out; they make up all but 1.2% or so of the library.
RGS16-Gao HTS = RGS16-Galphao interaction regulator (human) | O15492+P09471 | hit rate 0.38% among 220,000 | binding response (% of control), % at 10 µM | bead-based flow cytometry RGS16-Galphao binding, fluorescence; actives lie on both sides;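 note: Galphao activated by GDP with aluminum fluoride before binding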
RGS8-Gao reg = human RGS8-Galphao interaction regulation; P09471; multiplexed bead flow cytometry, RGS8-Galphao binding; actives lie on both sides; response (percent of control binding), % at 10 µM; hit rate 0.34% among 220,000; AID 1423; in the data active = response below about 60% or above about 140%; inactive = in between;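 note: Galphao activated as the GDP aluminium fluoride complex binding bead-coupled RGS8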
Target sequence (P09471 whole entry, looked up): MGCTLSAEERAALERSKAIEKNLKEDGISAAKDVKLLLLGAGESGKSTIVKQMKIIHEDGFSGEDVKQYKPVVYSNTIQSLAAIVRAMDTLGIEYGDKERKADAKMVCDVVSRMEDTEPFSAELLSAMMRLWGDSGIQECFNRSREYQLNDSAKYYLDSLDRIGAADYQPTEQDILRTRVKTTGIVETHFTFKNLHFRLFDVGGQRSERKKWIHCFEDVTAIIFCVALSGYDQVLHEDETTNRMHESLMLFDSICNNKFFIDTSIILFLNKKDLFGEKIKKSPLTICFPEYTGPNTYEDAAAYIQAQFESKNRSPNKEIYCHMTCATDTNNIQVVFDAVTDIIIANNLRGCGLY
Avidin bead fluor = avidin bead compound fluorescence profile. Avidin beads, compound fluorescence 488/530 nm, flow cytometry; active compounds read high. fluorescence (KMESF) at 10 µM. hit rate 0.38% among 220,000; in the data active = fluorescence above about 47
GSH fluor = GSH bead compound fluorescence profile; AID 1776; hit rate 0.25% among 190,000; GSH beads flow cytometry, compound fluorescence 488/530 nm; active compounds read high; fluorescence (KMESF) at 10 µM; in the data active = fluorescence above about 89;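 note: glutathione beads carrying GST-tagged Bcl family fusion proteins plus one bare bead set; values are compound well signal with DMSO vehicle wells as background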
RGS4-Gao reg = human RGS4-Galphao interaction regulation | Multiplexed bead flow cytometry, RGS4-Galphao binding; actives lie on both sides | hit rate 0.33% among 220,000 | binding response (% of control), % at 10 µM | AID 1415 | P09471; in the data active = binding response below about 49% or above about 150%; inactive = in between;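 note: fluorescent Galphao activated with aluminum fluoride binding bead-coupled RGS4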
RGS7-Gao reg = modulates binding of RGS7 to human Galphao; binding response (% of control), % at 10 µM; Multiplexed bead flow cytometry; actives lie on both sides; hit rate 0.35% among 220,000; P09471; AID 1439; in the data active = binding response below about 49% or above about 150%; inconclusive = no clear call, values can overlap the other calls; inactive = in between;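 note: fluorescent Galphao held in activated GDP-AlF4 state binding bead-coupled RGS7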
RGS-Gao = modulates binding between human RGS4 and Galphao; shares compounds with RGS16-Gao HTS; multiplexed bead flow cytometry, RGS–Galpha-o binding; RGS4–Galpha-o binding response, % at 10 µM; hit rate 99% among 1,600; AID 1504;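 note: fluorescently labeled Galpha-o bound to GDP with aluminium fluoride binding biotinylated RGS beads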
Target sequence (P09471 whole entry, looked up): as above
Target sequence (P49798 whole entry, looked up): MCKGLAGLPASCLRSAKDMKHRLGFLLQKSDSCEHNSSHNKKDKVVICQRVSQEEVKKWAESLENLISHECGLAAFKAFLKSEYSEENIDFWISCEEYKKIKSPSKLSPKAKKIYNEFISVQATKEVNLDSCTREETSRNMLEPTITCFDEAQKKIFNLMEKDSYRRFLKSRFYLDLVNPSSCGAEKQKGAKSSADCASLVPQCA
Biotin-avidin = counter-screen: compounds disrupting biotin binding to avidin beads | shares compounds with RGS16-Gao HTS | streptavidin beads, fluorescein-biotin binding, flow cytometry | inhibition, % at 10 µM | 1,700 tested, under 10 active;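 active = inhibition above 50%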;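 note: median green fluorescence of gated singlet beads compared with DMSO control wells; 0% = DMSO wells and 100% = complete loss of bead fluorescence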
RGS8-Gao confirm = RGS8-Galphao interaction regulation, single point confirmation. AID 1836. bead-based flow cytometry RGS8-Galphao binding, fluorescence; actives lie on both sides. binding response (% of control), % at 10 µM. shares compounds with RGS16-Gao HTS. hit rate 3% among 1,700; in the data active = binding response below about 72% or above about 130%; inactive = in between;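 note: Galphao activated as GDP AlF4 complex before binding bead RGS8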
RGS7-Gao confirm = RGS7-Galphao interaction regulation, single point confirmation. shares compounds with RGS16-Gao HTS. bead-based flow cytometry RGS7-Galphao binding; actives lie on both sides. response (percent of control binding), % at 10 µM. hit rate 7.8% among 1,700. AID 1837; in the data active = response below about 75% or above about 130%; inactive = in between;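 note: fluorescent Galphao activated with GDP and aluminum fluoride binding bead-coupled RGS7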
RGS16-Gao single = confirmation of regulators of human RGS16-Galphao interaction; shares compounds with RGS16-Gao HTS; bead-based flow cytometry, RGS16-Galphao binding; actives lie on both sides; response (% of control binding), % at 10 µM; hit rate 4% among 1,700; AID 1838; in the data active = response below about 74% or above about 130%; inactive = in between;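 note: Galphao activated as the GDP aluminium fluoride complex binding bead-coupled RGS16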
RGS4-Gao confirm = RGS4-Galphao interaction regulation, single point confirmation | shares compounds with RGS16-Gao HTS | RGS4-Galphao binding, multiplexed bead flow cytometry; actives lie on both sides | binding response (% of control), % at 10 µM | hit rate 4% among 1,700; in the data active = binding response below about 74% or above about 130%; inactive = in between
RGS19-Gao single = confirmation of regulators of human RGS19-Galphao interaction. AID 1841. response (percent of control binding), % at 10 µM. hit rate 5% among 1,700. bead-based flow cytometry RGS19-Galphao binding; actives lie on both sides. shares compounds with RGS16-Gao HTS; in the data active = response below about 50% or above about 160%; inactive = in between;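 note: 100% = no compound control and 0% = blank background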
* = called active by the depositor; ? = inconclusive; . = no result shown; ! = not active in a repeat; [ ] = remark or other dose. Unless noted, the rule behind the calls is not given here.

SMILES | RGS16-Gao HTS | RGS8-Gao reg | Avidin bead fluor | GSH fluor | RGS4-Gao reg | RGS7-Gao reg | Biotin-avidin | RGS8-Gao confirm | RGS7-Gao confirm | RGS16-Gao single | RGS4-Gao confirm | RGS19-Gao single | others
CCOC(=O)Cc1csc(NC(=O)c2csc3c2CCCC3)n1 | 4 | 14* | 3 | 25 | 29* | 19* | -2 | 93 | 91 | 89 | 92 | 88
Cc1ccc2cc(C)c(Sc3nnnn3-c3ccccc3)nc2c1 | 191*[activator] | 119 | 17 | 4 | 112 | 106 | -1 | 109 | 111 | 114 | 108 | 126 | RGS-Gao=112*
COc1ccc2[nH]cc(CCn3ccc(=O)c(C)c3C)c2c1 | 102 | 101 | 8 | 13 | 100 | 96 | . | . | . | . | . | .
CC(CCCCC(=O)Nc1ccc(C(F)(F)F)cc1)NCCc1cnc[nH]1 (stereo not drawn) | 102 | 98 | 6 | 65 | 99 | 97 | . | . | . | . | . | .
COC(=O)c1ccc(Nc2nc(C)cc(C)n2)cc1 | 100 | 99 | 42 | 14 | 97 | 102 | . | . | . | . | . | .
CC(CCC(=O)O)C1CC[C@@]2(C)C3C(=O)CC4C(C)(C)C(O)CC[C@]4(C)C3C(=O)C[C@]12C (stereo partly drawn) | 100 | 57* | 5 | . | 89 | ? | -1 | 100 | 97 | 100 | 99 | 90 | RGS-Gao=89*
Cc1cccc(CN(C)CCc2ccccn2)c1 | 100 | 102 | 33 | 15 | 99 | 105 | . | . | . | . | . | .
C/C(=C\C(=O)C(F)(F)F)Nc1ccc(C)cc1 | 598 | 166*[activator] | 5 | 12 | 120 | 117 | 0 | 99 | 101 | 97 | 99 | 104 | RGS-Gao=120*
Cc1cc(C)cc(C(=O)Nc2ccc(NC(=O)Cc3ccccc3)cc2)c1 | 95 | 99 | 6 | 12 | 96 | 98 | . | . | . | . | . | .
CC1(C)COC2(OC1)C(=O)N(CN1CCOCC1)c1ccccc12 | 128 | 106 | 124* | 22 | 128 | 252*[activator] | 0 | 99 | 96 | 99 | 101 | 90 | RGS-Gao=128*
C=CCN1C(=O)C(CC(=O)Nc2ccccc2)N(Cc2ccccn2)C1=S (stereo not drawn) | 104 | 102 | 10 | 13 | 104 | 100 | . | . | . | . | . | .
CCN1C(=O)C(CC(=O)Nc2ccc(OC)cc2)N(Cc2ccco2)C1=S (stereo not drawn) | 308 | 143*[activator] | 11 | 22 | 116 | 105 | -1 | 99 | 90 | 96 | 96 | 77 | RGS-Gao=116*
CCOc1ccc(S(=O)(=O)NC2CCCCCC2)cc1 | 38 | 50* | 5 | 23 | 46* | 35* | -1 | 114 | 104 | 123 | 103 | 121
Nc1cc(=O)[nH]n1C1CCCCC1 | 96 | 95 | 8 | 10 | 89 | 87 | . | . | . | . | . | .
O=C(c1ccncc1)N1N=C(C2CCCCC2)CC1(O)C(F)(F)F (stereo not drawn) | 15 | 61 | 2 | 11 | 47* | 51 | 4 | 96 | 72* | 89 | 83 | 78
CCN(CC)S(=O)(=O)c1cc(C(=O)Oc2cccc(-c3cnc4ccccc4n3)c2)ccc1Br | -29* | 11* | -5 | 36 | -30* | -8.5* | -1 | 103 | 108 | 107 | 104 | 93
CCN1CCC(CNCc2cn(-c3ccc(OC)cc3)nc2-c2ccccc2Cl)C1 (stereo not drawn) | 101 | 104 | 9 | 9 | 106 | 96 | . | . | . | . | . | .
Cc1nc2c(=O)oc3ccccc3c2n1-c1ccccc1 | 296 | 141*[activator] | 8 | 22 | 128 | 120 | . | . | . | . | . | . | RGS-Gao=128*
Fc1ccc(-c2cc(C(F)(F)C(F)F)[nH]n2)cc1 | 164 | 111 | 79* | . | 168*[activator] | ? | 2 | 104 | 106 | 106 | 107 | 97
COc1ccc(NC(=O)CSc2ccc(F)cc2)cc1S(=O)(=O)N1CCCCC1 | 102 | 103 | 3 | 8 | 104 | 106 | . | . | . | . | . | .
CCOCCNC(=O)c1ccccc1C(=O)NCCOCC | 123 | 102 | 16 | 9 | 110 | 99 | . | . | . | . | . | .
N/C(=N\OC(=O)CSc1ccccc1)c1ccc([N+](=O)[O-])cc1 | 207 | 120 | 11 | 5 | 115 | 128 | . | . | . | . | . | .
O=C(Cc1nnc(NC(=O)Nc2ccc(F)cc2)s1)NCc1ccccc1 | 87 | 91 | 8 | . | 85 | ? | . | . | . | . | . | .
Cc1cc(F)ccc1NCc1cc2c(cc1[N+](=O)[O-])OCO2 | -41* | 89 | 2 | 63 | 84 | 88 | 1 | 88 | 85 | 87 | 88 | 95 | RGS-Gao=84*
Cc1cccc(-n2c(SCC(=O)NCc3ccc4c(c3)OCO4)nc3ccccc3c2=O)c1 | 555 | 148*[activator] | 14 | 12 | 135 | 131 | -2 | 100 | 97 | 100 | 98 | 92 | RGS-Gao=135*
SMILES | RGS16-Gao HTS | RGS8-Gao reg | Avidin bead fluor | GSH fluor | RGS4-Gao reg | RGS7-Gao reg | Biotin-avidin | RGS8-Gao confirm | RGS7-Gao confirm | RGS16-Gao single | RGS4-Gao confirm | RGS19-Gao single | others
CCC(C(=O)N1CCN(c2ccccn2)CC1)n1nc(C)n2c(cc3occc32)c1=O (stereo not drawn) | 101 | 100 | 39 | 27 | 102 | 100 | . | . | . | . | . | .
CCOc1ccc(NC(=S)NC(=O)c2c(Br)cnn2C)c([N+](=O)[O-])c1 | 224 | -1.6* | -2 | 12 | -40* | -20* | -2 | 101 | 102 | 101 | 102 | 99
CC(=O)Oc1ccc(OC(C)=O)c2c1CC(C)=C(C)C2 | 110 | 105 | 11 | . | 109 | ? | . | . | . | . | . | .
CC1Cc2cc(/C(O)=C3/C(=O)C(=O)N(CC4CCCO4)C3c3ccco3)ccc2O1 (stereo not drawn) | 107 | 101 | 110* | 24 | 115 | 186*[activator] | -1 | 102 | 91 | 102 | 98 | 114 | RGS-Gao=115*
O=C(Cn1cncn1)N/N=C/c1cccc(Cl)c1 | 104 | 103 | 8 | . | 105 | ? | . | . | . | . | . | .
N#CC1=C(N)N=C(SCc2ccccc2)C(C(N)=O)C12CCCCC2 (stereo not drawn) | 268 | 142*[activator] | 5 | 7 | 108 | 107 | . | . | . | . | . | . | RGS-Gao=108*
COc1cc(-c2nc(C)c(C(C)=O)n2O)ccc1OCC(=O)Nc1ccc(F)cc1 | 98 | 99 | 10 | 18 | 104 | 98 | . | . | . | . | . | .

High-throughput results as filed in PubChem BioAssay.
